The supplement of paper PMC6522484
Where a name gives a salt, the structure may show the parent alone. ± gives the standard deviation of the averaged measurements.

Experiments:
DLD1 [1] = assay: cell viability (CellTiter-Glo) relative to plate median (fraction of plate median); higher = more viable cells; details: 10 µM, treatment time 24 h
Procedure, shortened: (§1)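 Values are the mean of two independent replicates of luminescence normalised to the plate median with webcellHTS2, using the additive method without log transformation. They come from colorectal cancer cell lines stably transduced with lentiviral TCF/Wnt firefly luciferase reporters (7TFP or TCF4/Wnt), seeded in 384-well plates. After 24 h the cells got kinase inhibitor library compounds at a final 10 µM for 24 h, and parallel plates were read for firefly luciferase or CellTiterGlo on a Tecan F500.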

HCT116 [2] = assay: as above; details: 10 µM; treatment time 24 h; reporter: TCF4/Wnt
Procedure, shortened: as §1

SW480 [3] = assay: as above; details: 10 µM; treatment time 24 h; reporter: 7TFP
Procedure, shortened: as §1

DLD1 [4] = assay: TCF/Wnt firefly luciferase reporter signal relative to plate median (fraction of plate median); higher = higher Wnt reporter signal; details: 10 µM, treatment time 24 h
Procedure, shortened: as §1

HCT116 [5] = assay: as above; details: 10 µM; treatment time 24 h; reporter: TCF4/Wnt
Procedure, shortened: as §1

SW480 [6] = assay: as above; details: 10 µM; treatment time 24 h; reporter: 7TFP
Procedure, shortened: as §1

Structure (SMILES)	cell viability (DLD1 [1]; reporter: 7TFP)	cell viability (DLD1 [1]; reporter: TCF4/Wnt)	cell viability (HCT116 [2])	cell viability (SW480 [3])	TCF/Wnt firefly luciferase reporter signal (DLD1 [4]; reporter: 7TFP)	TCF/Wnt firefly luciferase reporter signal (DLD1 [4]; reporter: TCF4/Wnt)	TCF/Wnt firefly luciferase reporter signal (HCT116 [5])	TCF/Wnt firefly luciferase reporter signal (SW480 [6])
Nc1nc(N)c2nc(-c3cccc(O)c3)cnc2n1	1.09 ± 0.014	1.08 ± 0.021	0.97 ± 0.018	1.04 ± 0.064	1.4 ± 0.26	1.15 ± 0.085	1.33 ± 0.31	1.34 ± 0.042
Cc1[nH]c(/C=C2\C(=O)Nc3ccc(S(=O)(=O)Cc4c(Cl)cccc4Cl)cc32)c(C)c1C(=O)N1CCC[C@@H]1CN1CCCC1	0.691 ± 0.27	0.648 ± 0.43	0.826 ± 0.33	0.798 ± 0.34	0.7 ± 0.36	0.868 ± 0.16	0.7 ± 0.88	1.21 ± 0.028
CN(C)C1CCN(C(=O)c2ccc(NC(=O)Nc3ccc(-c4nc(N5CCOCC5)nc(N5CCOCC5)n4)cc3)cc2)CC1	1.1 ± 0.17	1.05 ± 0.081	0.649 ± 0.051	1.17 ± 0.05	0.947 ± 0.076	0.933 ± 0.073	0.611 ± 0.23	0.958 ± 0.1
Clc1ccc(C2(c3ccc(-c4cn[nH]c4)cc3)CCNCC2)cc1	1.01 ± 0.025	1.08 ± 0.028	1.03 ± 0.13	1.15 ± 0.057	1.13 ± 0.13	0.883 ± 0.11	0.871 ± 0.024	1.33 ± 0.021
C[C@@H](N)[C@H]1CC[C@H](C(=O)Nc2ccncc2)CC1	1.03 ± 0.05	1.03 ± 0.05	1.09 ± 0.021	1.045 ± 0.0071	1.22 ± 0.092	1.32 ± 0.057	1.53 ± 0.064	1.18 ± 0.057
Cc1ccc(NC(=O)c2ccc(CN3CCN(C)CC3)cc2)cc1Nc1nccc(-c2cccnc2)n1 [Imatinib Mesylate]	0.9835 ± 0.0064	0.907 ± 0.17	0.91 ± 0.024	0.984 ± 0.066	2.07 ± 0.14	1.51 ± 0.4	1.32 ± 0.47	1.73 ± 0.15
COc1cc2ncnc(Nc3cccc(Br)c3)c2cc1OC	1.15 ± 0.15	1.07 ± 0.064	1.06 ± 0.086	1.03 ± 0.071	0.631 ± 0.37	0.58 ± 0.13	0.911 ± 0.11	0.838 ± 0.09
O=C(NC1CCNCC1)c1n[nH]cc1NC(=O)c1c(Cl)cccc1Cl	1.16 ± 0.33	1.16 ± 0.18	0.793 ± 0.16	1.31 ± 0.17	0.517 ± 0.1	0.797 ± 0.67	0.226 ± 0.018	0.798 ± 0.074
COc1cc2c(Nc3ccc(NC(=O)c4ccccc4)cc3)ncnc2cc1OCCCN1CCOCC1	0.8075 ± 0.005	0.872 ± 0.042	1.01 ± 0.041	1.11 ± 0.021	1.13 ± 0.085	1.19 ± 0.2	1.42 ± 0.23	1.43 ± 0.057
Cc1cccc(-c2[nH]c(C(C)(C)C)nc2-c2ccc3nccnc3c2)n1	1.14 ± 0.064	1.06 ± 0.14	1.17 ± 0.028	0.853 ± 0.043	1.1 ± 0.042	1.03 ± 0.12	1.03 ± 0.14	0.854 ± 0.17
O=C1Nc2ccccc2/C1=C1/Nc2ccccc2C1=O [Indirubin]	0.941 ± 0.044	0.819 ± 0.025	1.09 ± 0.13	0.862 ± 0.034	1.44 ± 0.057	1.2 ± 0.31	0.935 ± 0.054	1.08 ± 0.042
COc1cc2/c(=N/c3ccc(Br)cc3F)nc[nH]c2cc1OCC1CCN(C)CC1 [Vandetanib (Zactima)]	0.921 ± 0.18	1.08 ± 0.057	1.14 ± 0.085	1.2 ± 0.035	0.9625 ± 0.0035	0.773 ± 0.093	0.916 ± 0.081	1.2 ± 0.092
CS(=O)(=O)CCNCc1ccc(-c2ccc3ncnc(Nc4ccc(OCc5cccc(F)c5)c(Cl)c4)c3c2)o1 [Lapatinib Ditosylate (Tykerb)]	1.06 ± 0.078	1.02 ± 0.03	0.972 ± 0.04	0.913 ± 0.035	1.27 ± 0.078	1.1 ± 0.042	1.25 ± 0.18	1.16 ± 0.057
CCOc1ccn(-c2ccc(F)cc2)c(=O)c1C(=O)Nc1ccc(Oc2ccnc(N)c2Cl)c(F)c1	0.97 ± 0.071	0.971 ± 0.056	1.16 ± 0.014	0.991	0.983 ± 0.12	0.893 ± 0.12	1.19 ± 0.23	0.978 ± 0.031
Cc1cnc(Nc2ccc(OCCN3CCCC3)cc2)nc1Nc1cccc(S(=O)(=O)NC(C)(C)C)c1	1.07 ± 0.064	1.14 ± 0.16	1.14	0.871 ± 0.04	1.2 ± 0.26	1.14 ± 0.18	1.31 ± 0.22	1.06 ± 0.078
C[C@@H]1CN(CC(=O)Nc2ccc3c(c2)Cc2cccc(-c4cc(=O)cc(N5CCOCC5)o4)c2S3)C[C@H](C)O1	0.7975 ± 0.00071	0.878 ± 0.043	0.957 ± 0.012	0.952 ± 0.058	1.3 ± 0.092	1.32 ± 0.11	1.33 ± 0.66	1.23 ± 0.071
O=c1sn(-c2cccc3ccccc23)c(=O)n1Cc1ccccc1 [Tideglusib]	1.03 ± 0.081	0.9475 ± 0.005	1.03 ± 0.067	0.946 ± 0.0099	1.32 ± 0.035	1.17	1.285 ± 0.0071	1.11 ± 0.064
CN1CCN(C2CCN(C(=O)Nc3cc(Oc4ccc(NC(=O)C5(C(=O)Nc6ccc(F)cc6)CC5)c(F)c4)ccn3)CC2)CC1 [Golvatinib (E7050)]	0.964 ± 0.18	0.904 ± 0.011	1.07 ± 0.064	1.16 ± 0.064	0.719 ± 0.03	0.728 ± 0.028	0.915 ± 0.12	1.06 ± 0.12
CC(C)(C)Cn1c(N)nc2ccc(-c3[nH]c(C(C)(C)C)nc3-c3ccc(F)cc3)nc21	1.07 ± 0.12	0.931 ± 0.089	0.928 ± 0.071	1.11	1.21 ± 0.05	0.969 ± 0.1	1.45 ± 0.38	1.36 ± 0.014
CCN1CCN(c2ccc(Nc3cc(N(C)C(=O)Nc4c(Cl)c(OC)cc(OC)c4Cl)ncn3)cc2)CC1	1.36 ± 0.18	1.06 ± 0.071	1.16 ± 0.092	0.921 ± 0.033	1.24 ± 0.11	1.06 ± 0.51	0.852 ± 0.15	0.921 ± 0.12
CNC(=O)c1ccccc1Sc1ccc2c(/C=C/c3ccccn3)n[nH]c2c1 [Axitinib]	0.9855 ± 0.0021	1 ± 0.052	0.965 ± 0.0028	0.906 ± 0.051	1.7 ± 0.057	1.97 ± 0.33	1.53 ± 0.89	1.36 ± 0.92
CCCNC(=O)Nc1ccc(Oc2ncnc3cc(OC)c(OC)cc23)cc1Cl	1.15 ± 0.085	1.02 ± 0.03	1.15 ± 0.035	0.9145 ± 0.005	1.2 ± 0.085	1.11 ± 0.085	1.04 ± 0.042	0.975 ± 0.14
